The results in this text go back to PubChem BioAssay (NCI).

About 83,000 compounds went through this panel and 20% of them were active in at least one assay; those are over-represented in the sample as a whole.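 Activity criterion: percent growth below 10, measured after cells in 96-well plates were exposed to a single compound concentration for 48 hours.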 Active and inactive are the calls of the source.

For this assay, the system named is A498 renal. Description: NCI-60 one-dose screen, 48 h (100 = growth as untreated, 0 = no growth, -100 = all killed). The note with it: 10 µM unless noted.
`O=C1Nc2ccc(Br)cc2C1=N/C=c1\[nH]c(=O)/c(=C/c2ccc(Cl)cc2)s1`: the growth was 94.5% (inactive).

As for `Nc1c(C(=O)Nc2cccc(C(F)(F)F)c2)sc2nc3c(cc12)CCCCC3`, the growth is -21.8% (active).

For `COc1cc(/C=C2\C=C(c3ccc(F)cc3)N(Cc3ccccc3)C2=O)cc(OC)c1OC`, the growth was 57.4% (inactive).

With `Clc1nc(Cl)c2ncn(C/C=C/Cn3cnc4c(Cl)nc(Cl)nc43)c2n1`, the growth is 90.2% (inactive).

Turning to `NC(C(=O)O)C(O)c1ccc(OCc2ccccc2)c(OCc2ccccc2)c1` (stereo not given), the growth is 85.3% (inactive).

With `Nc1c(C(=O)Nc2ccccc2)sc2nc3c(cc12)CCC3`, the growth is 80.7% (inactive).

Take `COc1ccc(/C=C/c2cc(N3CCOCC3)c3cc(F)c(F)cc3n2)cc1OC`: the growth is 54.8% (inactive).

With `O=[N+]([O-])c1cccc(-c2cc(-c3cc(Br)ccc3O)[nH]n2)c1`, the growth was 40% (inactive).

`COC1=CC(c2ccc[nH]2)=N/C1=C\c1[nH]c(C)c(C(=O)CCC(=O)Oc2ccc3c(c2)CCC2C3CC[C@]3(C)[C@@H](O)CC[C@@H]23)c1C` (stereo not given in full): the growth was -12.7% (active).

Turning to `COc1ccc(C2=NN(c3ccc(S(N)(=O)=O)cc3)C(c3cn(-c4ccccc4)nc3-c3ccc(Cl)cc3)C2)cc1` (stereo not given), the growth is 76.4% (inactive).

For `COc1cc(CCn2nnc3c(NCCCCO)ncnc32)cc(OC)c1`, the growth was 89% (inactive).

Consider `Clc1ccc(-c2nc(-c3ccco3)cn3ccnc23)cc1`, for which the growth is 36.8% (inactive).

For `O=C(c1ccncc1)N1N=C(c2ccc(Cl)cc2)CC1c1c[nH]c2ccccc12` (stereo not given), the growth is 80.5% (inactive).

On to `COc1ccc(-c2cn[nH]c2-c2cc(OC)c3c(c2)OCCO3)cc1`, for which the growth is -13.4% (active).

For `O=S(=O)(c1ccccc1)n1ccc(-c2ccc3c(c2)CCO3)n1`, the growth was 71.2% (inactive).

With `COC1=CC(c2ccc[nH]2)=N/C1=C\c1[nH]c(C)c(C(=O)CCCCC(=O)NCc2ccccc2)c1C`, the growth is 89.1% (inactive).

For `Nc1c(C(=O)Nc2cccc([N+](=O)[O-])c2)sc2nc3c(cc12)C(O)CCC3` (stereo not given), the growth is 27.6% (inactive).

For `COc1cccc(NC(=O)c2sc3nc4c(cc3c2N)CCCC4)c1`, the growth was 17.6% (inactive).

On to `O=C(Nc1cccc(C(F)(F)F)c1)Nc1ccc(OCc2nnc(-c3ccccc3)o2)c(F)c1`, for which the growth is 43.5% (inactive).

Regarding `CC(=O)Nc1nc(C(=O)N2N=C(C)/C(=C/c3ccc(Cl)cc3)C2=O)cs1`, the growth is 117% (inactive).

Turning to `COc1cc(C(=O)OCCCCCCCCCCC[P+](c2ccccc2)(c2ccccc2)c2ccccc2)ccc1O`, the growth is -0.743% (active).

As for `O=C(NCCCN1CCN(CCCNC(=O)C2CCCCC2)CC1)C1CCCCC1`, the growth was 105% (inactive).

For the compound `COc1cc2c(cc1OC)C1(C)N(CC2)C(=O)OC1(C)C` (stereo not given), the growth was 78.8% (inactive).

For `CCCCCc1c(C)[nH]c(/C=c2\[nH]/c(=C3/C=c4ccccc4=N3)cc2OC)c1C`, the growth was -29.4% (active).

Take `COc1cc(-c2n[nH]nc2-c2ccc3c(c2)OCCO3)cc(OC)c1OC`: the growth is -14.6% (active).
